About 83,000 compounds went through this panel and 20% of them were active in at least one assay; those are over-represented in the sample as a whole.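 48-hour exposure, single concentration, 96-well plates; percent growth endpoint where 0 means no net growth. Active: below 10.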 The source made the active and inactive calls.
Assays:
Experiment in all cases: NCI-60 one-dose screen, 48 h (100 = growth as untreated, 0 = no growth, -100 = all killed)
Settings in all cases: 10 µM unless noted
DU-145 prostate = tested on: DU-145 prostate
K-562 leukemia = tested on: K-562 leukemia
MALME-3M melanoma = tested on: MALME-3M melanoma
MDA-MB-231 breast = tested on: MDA-MB-231 breast
RXF 393 renal = tested on: RXF 393 renal
SF-268 CNS = tested on: SF-268 CNS
SF-295 CNS = tested on: SF-295 CNS
SF-539 CNS = tested on: SF-539 CNS
UACC-257 melanoma = tested on: UACC-257 melanoma
M14 melanoma = tested on: M14 melanoma
HCT-15 colon = tested on: HCT-15 colon
HT29 colon = tested on: HT29 colon
SNB-75 CNS = tested on: SNB-75 CNS
SNB-19 CNS = tested on: SNB-19 CNS
U251 CNS = tested on: U251 CNS
PC-3 prostate = tested on: PC-3 prostate
SK-MEL-5 melanoma = tested on: SK-MEL-5 melanoma
UACC-62 melanoma = tested on: UACC-62 melanoma
LOX IMVI melanoma = tested on: LOX IMVI melanoma
SK-MEL-28 melanoma = tested on: SK-MEL-28 melanoma

Measured: growth

C#CCNC(=O)[C@]1(C)CCC[C@@]2(C)[C@H]1CC=C1C=C(C(C)C)CC[C@@H]12
inactive: DU-145 prostate 103% | K-562 leukemia 121% | MALME-3M melanoma 97.5% | MDA-MB-231 breast 96.3% | RXF 393 renal 120% | SF-268 CNS 89.3% | SF-295 CNS 91.6% | SF-539 CNS 108% | UACC-257 melanoma 110% | M14 melanoma 98.6% | HCT-15 colon 94.8% | HT29 colon 102% | SNB-75 CNS 86.5% | SNB-19 CNS 101% | U251 CNS 106% | PC-3 prostate 95.4% | SK-MEL-5 melanoma 102% | UACC-62 melanoma 92.1% | LOX IMVI melanoma 96.8% | SK-MEL-28 melanoma 111%

Cn1cc(-c2nn3cc(-c4cccs4)nc3s2)c2cc(F)ccc21
inactive: DU-145 prostate 51.1% | K-562 leukemia 15.5% | MALME-3M melanoma 21.2% | MDA-MB-231 breast 34.5% | RXF 393 renal 64.4% | SF-268 CNS 45.2% | SF-295 CNS 28.2% | SF-539 CNS 24.3% | UACC-257 melanoma 63.4% | HCT-15 colon 23.5% | SNB-75 CNS 11.9% | SNB-19 CNS 32.1% | U251 CNS 26% | PC-3 prostate 45.2% | SK-MEL-5 melanoma 29.3% | UACC-62 melanoma 33.1% | LOX IMVI melanoma 35.4% | SK-MEL-28 melanoma 49.7%
active: M14 melanoma 6.34% | HT29 colon 7.69%

CCN1C(=O)N(CC)C2Nn3c(s/c(=C\c4ccccc4Br)c3=O)=NC21 (stereo not given)
inactive: DU-145 prostate 13.6% | K-562 leukemia 10.7% | MALME-3M melanoma 59.5% | MDA-MB-231 breast 19.7% | RXF 393 renal 28.4% | SF-268 CNS 50.1% | SF-295 CNS 25.2% | UACC-257 melanoma 46.1% | HCT-15 colon 18.6% | SNB-19 CNS 26.6% | PC-3 prostate 32.1% | SK-MEL-5 melanoma 13% | UACC-62 melanoma 22.8% | LOX IMVI melanoma 20.9% | SK-MEL-28 melanoma 42.1%
active: SF-539 CNS -20.1% | M14 melanoma 9.07% | HT29 colon 4.78% | SNB-75 CNS -1.27% | U251 CNS 4.95%

COc1ccc(CNc2c3ccccc3nc3ccccc23)c(OC)c1
inactive: DU-145 prostate 49.4% | K-562 leukemia 13.2% | MALME-3M melanoma 67% | MDA-MB-231 breast 43.6% | RXF 393 renal 33.4% | SF-268 CNS 65.7% | SF-295 CNS 36.3% | SF-539 CNS 14.6% | UACC-257 melanoma 74.6% | M14 melanoma 43.8% | HCT-15 colon 26% | HT29 colon 13.8% | SNB-75 CNS 64.5% | SNB-19 CNS 33.5% | U251 CNS 41.8% | PC-3 prostate 47.1% | SK-MEL-5 melanoma 70.3% | UACC-62 melanoma 54.5% | LOX IMVI melanoma 17.7% | SK-MEL-28 melanoma 69.3%

COC(=O)c1ccc(NC(=O)Nc2ccc(C(=O)OC)cc2)cc1
inactive: DU-145 prostate 121% | K-562 leukemia 90.6% | MALME-3M melanoma 123% | MDA-MB-231 breast 94.1% | RXF 393 renal 112% | SF-268 CNS 115% | SF-295 CNS 121% | SF-539 CNS 112% | UACC-257 melanoma 104% | M14 melanoma 103% | HCT-15 colon 93% | HT29 colon 82.4% | SNB-75 CNS 113% | SNB-19 CNS 97.2% | U251 CNS 113% | PC-3 prostate 82% | SK-MEL-5 melanoma 102% | UACC-62 melanoma 82.3% | LOX IMVI melanoma 98.1% | SK-MEL-28 melanoma 102%

CSc1nc(C)c([N+](=O)[O-])c(N)n1
inactive: DU-145 prostate 109% | K-562 leukemia 91% | MALME-3M melanoma 104% | MDA-MB-231 breast 96.5% | RXF 393 renal 114% | SF-268 CNS 105% | SF-295 CNS 109% | SF-539 CNS 104% | UACC-257 melanoma 84.7% | M14 melanoma 91.8% | HCT-15 colon 107% | HT29 colon 85.4% | SNB-75 CNS 98.7% | SNB-19 CNS 96.9% | U251 CNS 87.9% | PC-3 prostate 85.3% | SK-MEL-5 melanoma 102% | UACC-62 melanoma 98% | LOX IMVI melanoma 96.7% | SK-MEL-28 melanoma 120%

CNC(=O)c1cc(Oc2ccc3c(c2)sc2nc(-c4ccc(OC)cc4)cn23)ccn1
active: DU-145 prostate 8.28%
inactive: K-562 leukemia 33.8% | MALME-3M melanoma 68.3% | MDA-MB-231 breast 62.2% | RXF 393 renal 45.7% | SF-268 CNS 80.1% | SF-295 CNS 14.1% | SF-539 CNS 83.6% | UACC-257 melanoma 46.5% | M14 melanoma 57.9% | HCT-15 colon 52.7% | HT29 colon 65.6% | SNB-75 CNS 76.8% | SNB-19 CNS 79.8% | U251 CNS 81.8% | PC-3 prostate 58.3% | SK-MEL-5 melanoma 20.3% | UACC-62 melanoma 40.2% | LOX IMVI melanoma 82.1% | SK-MEL-28 melanoma 67.9%

CCCCNc1cc(-c2cn[nH]c2-c2cc(C)cc(OC)c2)nc(-c2cccnc2)n1
inactive: DU-145 prostate 93.6% | K-562 leukemia 80.1% | MALME-3M melanoma 100% | MDA-MB-231 breast 69.8% | RXF 393 renal 71.9% | SF-268 CNS 98.4% | SF-295 CNS 91.5% | SF-539 CNS 81.7% | UACC-257 melanoma 110% | M14 melanoma 98.7% | HCT-15 colon 82.7% | HT29 colon 95.1% | SNB-75 CNS 76.2% | SNB-19 CNS 95.6% | U251 CNS 87.3% | PC-3 prostate 80.9% | SK-MEL-5 melanoma 77.4% | UACC-62 melanoma 80.2% | LOX IMVI melanoma 91.2% | SK-MEL-28 melanoma 96.4%

C=CN(C(=O)N1CCN(c2cc3c(cc2F)c(=O)c(C(=O)O)cn3C2CC2)CC1)c1nc(-c2ccc(OC)cc2)cs1
active: SK-MEL-5 melanoma -7.22% | LOX IMVI melanoma 1.92%
inactive: DU-145 prostate 30.9% | K-562 leukemia 21.9% | MALME-3M melanoma 42.7% | MDA-MB-231 breast 22.1% | RXF 393 renal 20% | SF-268 CNS 29.6% | SF-295 CNS 11.8% | SF-539 CNS 25.8% | UACC-257 melanoma 26.9% | M14 melanoma 32.1% | HCT-15 colon 13.6% | HT29 colon 15.4% | SNB-75 CNS 23.6% | SNB-19 CNS 19.2% | U251 CNS 13.4% | PC-3 prostate 16.4% | UACC-62 melanoma 16.4% | SK-MEL-28 melanoma 45.7%

O=c1c2c3c(sc2n2c(-c4cc(-c5ccccc5)no4)nnc2n1Cc1ccccc1)CCCC3
inactive: DU-145 prostate 88.5% | K-562 leukemia 64.9% | MALME-3M melanoma 122% | MDA-MB-231 breast 80.5% | RXF 393 renal 77.8% | SF-268 CNS 93.5% | SF-295 CNS 83.4% | SF-539 CNS 114% | UACC-257 melanoma 110% | M14 melanoma 111% | HCT-15 colon 96.9% | HT29 colon 108% | SNB-75 CNS 76.2% | SNB-19 CNS 55.7% | U251 CNS 94.3% | PC-3 prostate 71.8% | SK-MEL-5 melanoma 105% | UACC-62 melanoma 80.7% | LOX IMVI melanoma 81% | SK-MEL-28 melanoma 127%

N=c1c(S(=O)(=O)c2ccccc2)cc2c(=O)n3ccccc3nc2n1CC1CCCO1 (stereo not given)
inactive: DU-145 prostate 110% | K-562 leukemia 113% | MALME-3M melanoma 118% | MDA-MB-231 breast 97.9% | RXF 393 renal 113% | SF-268 CNS 100% | SF-295 CNS 112% | SF-539 CNS 95.6% | UACC-257 melanoma 109% | M14 melanoma 104% | HCT-15 colon 119% | HT29 colon 120% | SNB-75 CNS 73.9% | SNB-19 CNS 103% | U251 CNS 108% | PC-3 prostate 95.3% | SK-MEL-5 melanoma 99.7% | UACC-62 melanoma 99.8% | LOX IMVI melanoma 98.7% | SK-MEL-28 melanoma 108%

C=C(c1ccc(OC)c(/C=C/C(=O)c2ccc3c(c2)OCO3)c1)c1cc(OC)c(OC)c(OC)c1
inactive: MALME-3M melanoma 67.2% | MDA-MB-231 breast 29% | SF-268 CNS 19.3% | SF-295 CNS 10.7% | UACC-257 melanoma 58.7% | M14 melanoma 11.3% | HT29 colon 10.2% | SNB-19 CNS 30.9% | U251 CNS 11% | PC-3 prostate 26.5% | SK-MEL-28 melanoma 11.5%
active: DU-145 prostate 9.67% | K-562 leukemia 6.89% | RXF 393 renal 3.52% | SF-539 CNS -21.8% | HCT-15 colon -8.44% | SNB-75 CNS 5.07% | SK-MEL-5 melanoma 0.661% | UACC-62 melanoma 2.65% | LOX IMVI melanoma -51.1%

CS(=O)(=O)Nc1cc(-c2ccc3ncc(C#N)c(Nc4ccc(F)c(Cl)c4)c3c2)cnc1Cl
inactive: DU-145 prostate 10.2% | K-562 leukemia 16.2% | M14 melanoma 11.2% | SNB-19 CNS 14.3%
active: MALME-3M melanoma -38.6% | MDA-MB-231 breast -0.718% | RXF 393 renal -39.2% | SF-268 CNS 8.18% | SF-295 CNS -28.2% | SF-539 CNS -27.4% | UACC-257 melanoma 4.72% | HCT-15 colon 8.1% | HT29 colon 1.84% | SNB-75 CNS -6.88% | U251 CNS -15.4% | PC-3 prostate 8.23% | SK-MEL-5 melanoma -90% | UACC-62 melanoma -10.7% | LOX IMVI melanoma -53.7% | SK-MEL-28 melanoma 5.07%

O=C(c1c[nH]c2ccccc12)c1n[nH]c(=S)n1-c1cccc(Br)c1
inactive: DU-145 prostate 103% | K-562 leukemia 84.6% | MALME-3M melanoma 95.4% | MDA-MB-231 breast 76.9% | RXF 393 renal 104% | SF-268 CNS 95.4% | SF-295 CNS 102% | SF-539 CNS 106% | UACC-257 melanoma 97.4% | M14 melanoma 99.3% | HCT-15 colon 40.9% | HT29 colon 96.2% | SNB-75 CNS 83.2% | SNB-19 CNS 93.8% | U251 CNS 97.3% | PC-3 prostate 87.8% | SK-MEL-5 melanoma 28% | UACC-62 melanoma 51.9% | LOX IMVI melanoma 93.2% | SK-MEL-28 melanoma 105%

Reference: PubChem BioAssay (NCI)
